We go through 30 molecules from PubChem BioAssay (Tox21).

“And” between values parts separate entries of the source, which are not always exact repeats. Identical values can stand only once. A number with no mark means an inactive call. Results filed as inconclusive are left out. The source made the active and inactive calls. Calls follow the shape of the full dose curve.

In experiment [1] the target is Acetylcholinesterase (Homo sapiens) (UniProt P22303). Put plainly: Acetylcholinesterase (AChE) small molecule antagonists: colormetric cell-based qHTS assay (AID 1347395). Also: nearly all actives have a fitted effect of over 30% in size. Also: potency is read from the fitted curve at half-maximal effect. In outline:
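Endogenous AChE of human neuroblastoma SH-SY5Y cells was measured with an Ellman-type DTNB/acetylthiocholine mix. Compound pretreatment lasted 30 min at 37 C; substrate reaction ran 90 min at 37 C.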
On the technique in general: qHTS replaces the single test concentration by a dilution series.

Experiment [2] shares this target. As to the kind of experiment: Acetylcholinesterase (AChE) small molecule antagonists: enzyme-based qHTS assay (AID 1347397). Also: nearly all actives have a fitted effect of over 55% in size. Also: potency is read from the fitted curve at half-maximal effect. As to conditions: Potency: AChE enzyme activity inhibition; outcome: AChE enzyme activity inhibition. In outline:
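In this quantitative HTS, compounds from the Tox21 10K collection were preincubated 30 min at ambient temperature with recombinant human AChE dispensed at 50 mU/mL. Hydrolysis of acetylthiocholine was then followed for 10 min by DTNB colour development.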

Experiment [3] shares this target. Put plainly: Acetylcholinesterase (AChE) small molecule antagonists: fluorescence cell-based qHTS assay (AID 1347398). Also: nearly all actives have a fitted effect of over 50% in size. Also: potency is read from the fitted curve at half-maximal effect. As to conditions: Potency: AChE activity; outcome: AChE activity. The method in brief:
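Cells (SH-SY5Y) attached overnight, were dosed with compound or DMSO vehicle for 30 min at 37 C, and then incubated 40 min at room temperature with acetylthiocholine and Thiolite Green; green fluorescence indexed AChE activity.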

For experiment [4] the target is unchanged. Put plainly: Acetylcholinesterase (AChE) small molecule antagonists: enzyme-based qHTS assay with human liver microsomes (AID 1347399). Also: nearly all actives have a fitted effect of over 60% in size. The settings on record: Potency: qHTS inhibition; outcome: qHTS inhibition. In outline:
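Recombinant human AChE (50 mU/mL in the enzyme mix) and human liver microsomes (0.25 mg/mL final) were preincubated with compound and NADPH (0.25 mg/mL final) for 30 min at 37 C. Acetylthiocholine/DTNB was then added; thiocholine was read colorimetrically after 10 min at room temperature.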

Sequence of Acetylcholinesterase (Homo sapiens) (P22303 whole entry, looked up): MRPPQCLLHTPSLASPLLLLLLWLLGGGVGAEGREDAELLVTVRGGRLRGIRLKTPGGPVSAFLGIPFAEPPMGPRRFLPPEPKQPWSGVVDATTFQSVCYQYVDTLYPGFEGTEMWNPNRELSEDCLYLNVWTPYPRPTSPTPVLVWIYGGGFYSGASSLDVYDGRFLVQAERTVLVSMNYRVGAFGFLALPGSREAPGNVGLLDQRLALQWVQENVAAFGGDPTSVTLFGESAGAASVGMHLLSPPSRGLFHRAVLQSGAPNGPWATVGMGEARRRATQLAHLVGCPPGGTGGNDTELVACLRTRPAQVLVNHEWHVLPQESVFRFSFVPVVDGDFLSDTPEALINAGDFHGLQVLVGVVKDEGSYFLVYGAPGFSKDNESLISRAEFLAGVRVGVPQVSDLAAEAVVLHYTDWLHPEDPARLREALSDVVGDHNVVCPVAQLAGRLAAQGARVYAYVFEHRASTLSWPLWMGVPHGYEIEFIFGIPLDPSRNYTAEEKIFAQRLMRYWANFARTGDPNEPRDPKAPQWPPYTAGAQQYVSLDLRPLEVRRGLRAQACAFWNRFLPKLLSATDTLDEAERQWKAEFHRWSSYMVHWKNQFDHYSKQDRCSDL

As for `CC(=O)c1cc2ccccc2s1`, the Potency result in experiment [1], in experiment [2], in experiment [3] and in experiment [4] was “inactive” each time.

For `C[C@H]1C[C@@H](O)CC(C)(C)C1`, the Potency entry in experiment [1], in experiment [2], in experiment [3] and in experiment [4] was “inactive” in each case.

With `C/C=C(\C)C=O`, the Potency result in experiment [1], in experiment [2], in experiment [3] and in experiment [4] was “inactive” in each case.

On to `CCCCCCCCNC`, for which the Potency result in experiment [1], in experiment [2], in experiment [3] and in experiment [4] was “inactive” throughout.

For the molecule `C=COCC1CCC(CO)CC1` (stereo not given), the Potency result in experiment [1], in experiment [2], in experiment [3] and in experiment [4] was “inactive” in each case.

On to `C=Cc1ccccn1`, for which the Potency result in experiment [1], in experiment [2], in experiment [3] and in experiment [4] was “inactive” each time.

`CC1=CC(O)CC(C)(C)C1` (stereo not given): the Potency entry in experiment [1], in experiment [2], in experiment [3] and in experiment [4] was “inactive” in each case.

For the molecule `COc1ccc(Nc2ccccc2)c(C)c1`, the Potency result in experiment [1], in experiment [2], in experiment [3] and in experiment [4] was “inactive” each time.

For `CC(C)(C)c1cc(CCC(=O)OCC(COC(=O)CCc2cc(C(C)(C)C)c(O)c(C(C)(C)C)c2)(COC(=O)CCc2cc(C(C)(C)C)c(O)c(C(C)(C)C)c2)COC(=O)CCc2cc(C(C)(C)C)c(O)c(C(C)(C)C)c2)cc(C(C)(C)C)c1O`, the Potency entry in experiment [1], in experiment [2], in experiment [3] and in experiment [4] was “inactive” each time.

Consider `CCCC(=O)OCC(COC(=O)CCC)OC(=O)CCC`, for which the Potency result in experiment [1], in experiment [2], in experiment [3] and in experiment [4] was “inactive” in each case.

On to `C1COCO1`, for which the Potency entry in experiment [1], in experiment [2], in experiment [3] and in experiment [4] was “inactive” in each case.

`CC(C)CC(=O)CC(C)C`: the Potency result in experiment [1], in experiment [2], in experiment [3] and in experiment [4] was “inactive” throughout.

As to `O=C(O)c1cc(C(=O)O)cc(C(=O)O)c1`, the Potency entry in experiment [1], in experiment [2], in experiment [3] and in experiment [4] was “inactive” each time.

As to `Fc1ccc([C@@H]2CCNC[C@H]2COc2ccc3c(c2)OCO3)cc1`, the Potency entry in experiment [1], in experiment [2], in experiment [3] and in experiment [4] was “inactive” each time.

Regarding `CC(CCO)CCc1ccccc1` (stereo not given), the Potency entry in experiment [1], in experiment [2], in experiment [3] and in experiment [4] was “inactive” throughout.

As for `Nc1nc(N)nc(-c2ccccc2)n1`, the Potency result in experiment [1], in experiment [2], in experiment [3] and in experiment [4] was “inactive” throughout.

Regarding `CN(C)CCCCl`, the Potency entry in experiment [1], in experiment [2], in experiment [3] and in experiment [4] was “inactive” in each case.

On to `CC(=O)N(CC(O)CO)c1c(I)c(C(=O)NCC(O)CO)c(I)c(C(=O)NCC(O)CO)c1I` (stereo not given), for which the Potency result in experiment [1], in experiment [2], in experiment [3] and in experiment [4] was “inactive” each time.

As to `OCCOCCOCCO`, the Potency entry in experiment [1], in experiment [2], in experiment [3] and in experiment [4] was “inactive” each time.

As for `O=C1CC2CC1C1CCCC21` (stereo not given), the Potency result in experiment [1], in experiment [2], in experiment [3] and in experiment [4] was “inactive” in each case.

In the case of `Cc1ccccc1C(=O)N1CC/C(=N\OS(=O)(=O)O)c2ccc(Cl)cc21`, the Potency entry in experiment [1], in experiment [2], in experiment [3] and in experiment [4] was “inactive” in each case.

As for `O=C1CCCCCCCCCCCC(=O)OCCO1`, the Potency result in experiment [1], in experiment [2], in experiment [3] and in experiment [4] was “inactive” in each case.

Turning to `CCCOC(=O)CC`, the Potency entry in experiment [1], in experiment [2], in experiment [3] and in experiment [4] was “inactive” in each case.

Turning to `C=CCS(=O)(=O)O`, the Potency entry in experiment [1], in experiment [2], in experiment [3] and in experiment [4] was “inactive” in each case.

Regarding `O=c1cc(-c2ccccc2)oc2cc(O)cc(O)c12`, the Potency result in experiment [1], in experiment [2], in experiment [3] and in experiment [4] was “inactive” in each case.

On to `OC[C@H]1O[C@@H]2O[C@H]3[C@H](O)[C@@H](O)[C@@H](O[C@H]4[C@H](O)[C@@H](O)[C@@H](O[C@H]5[C@H](O)[C@@H](O)[C@@H](O[C@H]6[C@H](O)[C@@H](O)[C@@H](O[C@H]7[C@H](O)[C@@H](O)[C@@H](O[C@H]1[C@H](O)[C@H]2O)O[C@@H]7CO)O[C@@H]6CO)O[C@@H]5CO)O[C@@H]4CO)O[C@@H]3CO`, for which the Potency entry in experiment [1], in experiment [2], in experiment [3] and in experiment [4] was “inactive” in each case.

As to `O=c1c(-c2ccc(O)cc2)coc2cc(O)ccc12`, the Potency entry in experiment [1], in experiment [2], in experiment [3] and in experiment [4] was “inactive” in each case.

Take `O=C(OCCOCCOCCOC(=O)c1ccccc1)c1ccccc1`: the Potency result in experiment [1], in experiment [2], in experiment [3] and in experiment [4] was “inactive” each time.

For the molecule `CN1CCc2cccc3c2[C@H]1Cc1ccc(O)c(O)c1-3`, the Potency in experiment [1] was 64 µM (active); in experiment [2], 40.4 µM (active) and 21.1 µM (active); in experiment [3], 64 µM (active). Moreover, in experiment [4], the Potency entry was “inactive”.

`Cc1ccc(N=Nc2c(O)ccc3ccccc23)c(C)c1`: the Potency result in experiment [1], in experiment [2], in experiment [3] and in experiment [4] was “inactive” throughout.
